Results from ChEMBL document CHEMBL3988442, “University of Dundee, Small-Polar-MMV Screening Library” (2021).
For some assays here: Results with a measured potency or affinity are listed apart.

Key:
Design in all cases: scale not given: direction of the effect not stated beside the values
[1] = target: Protein translocase subunit SecA (Escherichia coli (strain K12)) (UniProt P10408); experiment: Assay to Identify E. coli SecA ATPase Inhibitors; assay type: functional; conditions: 30 µM
[2] = target: T1, Ubiquitin-activating enzyme e1, putative (Leishmania donovani (strain BPK282A1)) (UniProt E9BSI1); experiment: Leishmania donovani Ubiquitin Activating Enzyme (LdE1); assay type: functional; conditions: 30 µM
T1 sequence (whole entry): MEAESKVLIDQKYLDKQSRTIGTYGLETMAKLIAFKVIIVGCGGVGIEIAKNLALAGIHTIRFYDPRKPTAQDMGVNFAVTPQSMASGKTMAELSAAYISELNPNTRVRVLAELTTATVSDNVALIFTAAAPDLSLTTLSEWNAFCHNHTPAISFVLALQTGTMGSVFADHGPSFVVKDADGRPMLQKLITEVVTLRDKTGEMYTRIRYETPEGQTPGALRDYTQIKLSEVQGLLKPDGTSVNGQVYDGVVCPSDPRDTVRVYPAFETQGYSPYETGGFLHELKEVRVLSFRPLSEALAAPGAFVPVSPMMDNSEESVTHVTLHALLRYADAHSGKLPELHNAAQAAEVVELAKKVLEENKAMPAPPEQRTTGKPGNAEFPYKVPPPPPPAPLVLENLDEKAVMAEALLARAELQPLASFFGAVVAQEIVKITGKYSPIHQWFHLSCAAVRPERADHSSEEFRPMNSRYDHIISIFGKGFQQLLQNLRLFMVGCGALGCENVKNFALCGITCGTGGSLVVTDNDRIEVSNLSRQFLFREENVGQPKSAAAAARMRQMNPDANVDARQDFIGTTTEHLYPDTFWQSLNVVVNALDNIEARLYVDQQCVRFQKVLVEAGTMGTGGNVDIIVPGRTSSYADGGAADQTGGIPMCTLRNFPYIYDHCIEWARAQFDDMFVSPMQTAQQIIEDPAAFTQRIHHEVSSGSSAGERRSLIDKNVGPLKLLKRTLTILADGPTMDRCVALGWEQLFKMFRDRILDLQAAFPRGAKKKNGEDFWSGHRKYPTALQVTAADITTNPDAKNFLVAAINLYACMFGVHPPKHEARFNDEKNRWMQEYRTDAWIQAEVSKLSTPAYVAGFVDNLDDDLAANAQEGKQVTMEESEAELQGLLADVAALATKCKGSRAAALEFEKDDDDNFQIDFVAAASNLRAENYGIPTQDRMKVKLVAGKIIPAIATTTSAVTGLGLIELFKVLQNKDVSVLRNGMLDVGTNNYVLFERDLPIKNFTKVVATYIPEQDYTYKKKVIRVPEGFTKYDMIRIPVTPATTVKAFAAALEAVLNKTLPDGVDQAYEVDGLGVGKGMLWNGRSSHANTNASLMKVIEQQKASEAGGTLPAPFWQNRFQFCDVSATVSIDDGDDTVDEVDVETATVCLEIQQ

[3] = target: AMP-activated protein kinase, AMPK (Homo sapiens) (UniProt P54646+O43741+P54619+Q9UGJ0+Q9Y478+Q13131+Q9UGI9); experiment: AMP-dependent Kinase enzyme assay. An in vitro enzyme assay that detects ADP turnover that is directly proportional to AMPK activity. This uses naive AMPK that is activated during the assay with MK-8722; assay type: functional; conditions: 30 µM
[4] = target: Sialic acid-binding Ig-like lectin 9 (Homo sapiens) (UniProt Q9Y336); experiment: Hs-Siglec9 ALPHAscreen SOP 20170721; conditions: 10 µM
[5] = test system: Trypanosoma cruzi; experiment: Trypanosoma cruzi phosphomannomutase and mannose-1-phosphate guanylyltransferase assay; assay type: functional; conditions: 10 µM
[6] = target: T2, Arginase-2, mitochondrial (Homo sapiens) (UniProt P78540); experiment: in vitro enzyme assay to detect the production of urea directly proportional to the activity of Arginase II; assay type: functional; conditions: 33.3 µM; note: in the data most compounds retested in dose-response had high values
T2 sequence (whole entry): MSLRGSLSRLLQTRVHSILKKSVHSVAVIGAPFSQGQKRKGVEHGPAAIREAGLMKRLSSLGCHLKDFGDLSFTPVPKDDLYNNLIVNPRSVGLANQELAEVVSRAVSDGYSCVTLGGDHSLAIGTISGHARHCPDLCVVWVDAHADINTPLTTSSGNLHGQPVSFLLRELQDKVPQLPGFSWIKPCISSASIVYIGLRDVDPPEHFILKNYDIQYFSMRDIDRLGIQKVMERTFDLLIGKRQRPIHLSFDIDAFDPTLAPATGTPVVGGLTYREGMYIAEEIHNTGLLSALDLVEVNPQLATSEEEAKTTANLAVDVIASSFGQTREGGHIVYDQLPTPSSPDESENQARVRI

[7] = target: T3, Proteasome subunit beta (Trypanosoma cruzi) (UniProt O96673); experiment: Trypanosoma cruzi proteasome chymotrypsin-like activity (TcProtChymo) assay.; note: in the data most compounds retested in dose-response had high values; assay type: functional; conditions: 9.37 µM
T3 sequence (whole entry): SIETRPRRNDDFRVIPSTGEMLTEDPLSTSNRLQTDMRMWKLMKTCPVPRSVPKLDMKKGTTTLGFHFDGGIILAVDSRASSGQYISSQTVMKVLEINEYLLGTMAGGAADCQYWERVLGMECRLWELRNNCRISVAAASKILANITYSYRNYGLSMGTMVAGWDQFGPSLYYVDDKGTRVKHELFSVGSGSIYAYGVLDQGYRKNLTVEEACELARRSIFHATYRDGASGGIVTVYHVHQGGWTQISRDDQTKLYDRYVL

[8] = organism: Homo sapiens; experiment: To identify inhibition of the IFN signalling (Jak-Stat) pathway via expression of an eGFP reporter gene under the control of an IFN-stimulated response element (ISRE) containing MxA promoter.; assay type: functional; conditions: 30 µM
[9] = target: T4, Tyrosyl-tRNA synthetase, putative (Trypanosoma cruzi (strain CL Brener)) (UniProt Q4DSP6); experiment: Trypanosoma cruzi tyrosyl tRNA synthetase (TcYRS) _High Tyrosine SOP; assay type: functional; conditions: 30 µM; note: in the data most compounds retested in dose-response had high values
T4 sequence (whole entry): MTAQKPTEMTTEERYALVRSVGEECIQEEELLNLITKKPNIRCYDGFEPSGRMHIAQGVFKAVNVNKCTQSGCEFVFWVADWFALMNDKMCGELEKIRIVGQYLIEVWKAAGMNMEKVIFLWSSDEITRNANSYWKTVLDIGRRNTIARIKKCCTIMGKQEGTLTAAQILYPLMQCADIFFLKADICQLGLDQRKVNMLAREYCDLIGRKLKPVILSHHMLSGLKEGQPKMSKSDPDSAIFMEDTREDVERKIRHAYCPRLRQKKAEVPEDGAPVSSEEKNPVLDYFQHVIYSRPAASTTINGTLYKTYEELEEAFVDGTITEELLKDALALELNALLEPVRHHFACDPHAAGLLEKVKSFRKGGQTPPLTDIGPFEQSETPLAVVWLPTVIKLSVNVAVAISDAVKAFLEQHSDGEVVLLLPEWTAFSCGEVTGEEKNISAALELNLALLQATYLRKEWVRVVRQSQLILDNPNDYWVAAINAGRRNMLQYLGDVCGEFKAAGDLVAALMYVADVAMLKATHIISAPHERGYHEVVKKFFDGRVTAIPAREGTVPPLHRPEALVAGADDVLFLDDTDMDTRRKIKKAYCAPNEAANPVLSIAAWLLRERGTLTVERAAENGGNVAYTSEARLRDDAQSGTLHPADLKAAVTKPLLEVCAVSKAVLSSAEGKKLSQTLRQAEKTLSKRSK

[10] = target: T4, Tyrosyl-tRNA synthetase, putative (Trypanosoma cruzi (strain CL Brener)); experiment: Trypanosoma cruzi tyrosyl tRNA synthetase (TcYRS) SOP; assay type: functional; conditions: 30 µM
[11] = target: Chromo domain-containing protein 1 (Saccharomyces cerevisiae (strain ATCC 204508 / S288c) (Baker's yeast)) (UniProt P32657); experiment: ScCHD-1 Enzyme Inhibition Assay; assay type: functional; conditions: 30 µM; note: in the data most compounds retested in dose-response had high values
Chromo domain-containing protein 1 (Saccharomyces cerevisiae (strain ATCC 204508 / S288c) (Baker's yeast)), sequence (P32657 whole entry, the tested form may be a part): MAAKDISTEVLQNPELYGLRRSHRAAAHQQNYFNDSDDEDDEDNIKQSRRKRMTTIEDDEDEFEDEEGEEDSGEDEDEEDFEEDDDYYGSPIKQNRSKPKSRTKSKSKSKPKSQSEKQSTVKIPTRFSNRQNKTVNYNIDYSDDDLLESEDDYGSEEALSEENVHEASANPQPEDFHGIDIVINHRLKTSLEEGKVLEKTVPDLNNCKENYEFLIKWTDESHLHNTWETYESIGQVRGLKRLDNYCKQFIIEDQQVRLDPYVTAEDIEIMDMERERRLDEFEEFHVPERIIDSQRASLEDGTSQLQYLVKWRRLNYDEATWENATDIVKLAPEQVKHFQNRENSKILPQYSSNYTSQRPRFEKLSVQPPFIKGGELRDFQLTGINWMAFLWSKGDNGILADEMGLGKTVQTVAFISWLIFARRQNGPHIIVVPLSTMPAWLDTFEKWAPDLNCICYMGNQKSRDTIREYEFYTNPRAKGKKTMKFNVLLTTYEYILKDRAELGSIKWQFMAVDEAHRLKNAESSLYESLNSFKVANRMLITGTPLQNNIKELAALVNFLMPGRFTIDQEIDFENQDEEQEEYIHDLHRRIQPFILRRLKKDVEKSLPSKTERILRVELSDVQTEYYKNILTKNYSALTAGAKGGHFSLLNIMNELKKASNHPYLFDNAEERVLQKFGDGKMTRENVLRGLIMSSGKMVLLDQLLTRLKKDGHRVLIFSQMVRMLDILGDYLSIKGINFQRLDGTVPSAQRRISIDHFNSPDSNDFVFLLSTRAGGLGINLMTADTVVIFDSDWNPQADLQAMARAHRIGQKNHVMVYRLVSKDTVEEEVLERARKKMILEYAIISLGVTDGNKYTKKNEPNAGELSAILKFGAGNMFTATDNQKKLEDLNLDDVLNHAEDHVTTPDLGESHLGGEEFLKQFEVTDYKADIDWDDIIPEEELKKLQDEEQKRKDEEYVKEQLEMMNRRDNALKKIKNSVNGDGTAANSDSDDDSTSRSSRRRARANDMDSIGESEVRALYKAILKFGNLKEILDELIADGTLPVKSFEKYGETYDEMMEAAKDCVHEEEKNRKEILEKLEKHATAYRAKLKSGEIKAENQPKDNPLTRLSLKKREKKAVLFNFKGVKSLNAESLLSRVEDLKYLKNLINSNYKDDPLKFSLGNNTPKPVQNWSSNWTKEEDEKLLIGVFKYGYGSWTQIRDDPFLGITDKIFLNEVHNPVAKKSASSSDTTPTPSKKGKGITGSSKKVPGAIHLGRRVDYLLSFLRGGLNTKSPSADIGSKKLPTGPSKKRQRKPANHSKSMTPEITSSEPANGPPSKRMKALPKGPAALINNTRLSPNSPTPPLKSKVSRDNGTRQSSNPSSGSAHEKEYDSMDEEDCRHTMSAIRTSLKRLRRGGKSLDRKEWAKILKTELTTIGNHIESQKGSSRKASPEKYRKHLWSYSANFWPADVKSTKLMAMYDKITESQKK

Protein translocase subunit SecA (Escherichia coli (strain K12)), sequence (P10408 whole entry): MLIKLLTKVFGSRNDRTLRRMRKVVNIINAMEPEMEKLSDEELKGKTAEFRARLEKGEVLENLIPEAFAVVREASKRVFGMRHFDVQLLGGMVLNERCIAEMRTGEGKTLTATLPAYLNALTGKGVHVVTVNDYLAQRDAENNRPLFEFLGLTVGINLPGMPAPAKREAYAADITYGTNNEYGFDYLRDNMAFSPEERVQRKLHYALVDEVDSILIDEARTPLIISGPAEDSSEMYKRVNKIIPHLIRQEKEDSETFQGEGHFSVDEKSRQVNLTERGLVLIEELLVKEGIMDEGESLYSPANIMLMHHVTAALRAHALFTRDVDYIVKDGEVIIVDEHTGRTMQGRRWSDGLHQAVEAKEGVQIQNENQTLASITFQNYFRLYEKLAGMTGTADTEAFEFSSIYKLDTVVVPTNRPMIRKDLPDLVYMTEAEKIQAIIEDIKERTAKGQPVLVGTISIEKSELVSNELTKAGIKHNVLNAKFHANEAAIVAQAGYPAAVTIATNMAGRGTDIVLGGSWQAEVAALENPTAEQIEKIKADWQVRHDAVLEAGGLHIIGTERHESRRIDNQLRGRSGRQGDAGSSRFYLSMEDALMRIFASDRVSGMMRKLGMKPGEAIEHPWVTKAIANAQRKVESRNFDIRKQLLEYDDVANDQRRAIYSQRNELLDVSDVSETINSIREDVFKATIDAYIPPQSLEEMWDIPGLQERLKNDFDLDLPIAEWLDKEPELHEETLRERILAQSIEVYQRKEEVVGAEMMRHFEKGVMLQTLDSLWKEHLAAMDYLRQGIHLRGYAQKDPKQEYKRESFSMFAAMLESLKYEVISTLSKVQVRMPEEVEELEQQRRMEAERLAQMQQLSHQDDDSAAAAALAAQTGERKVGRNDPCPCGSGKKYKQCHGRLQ
Sialic acid-binding Ig-like lectin 9 (Homo sapiens), sequence (Q9Y336 whole entry): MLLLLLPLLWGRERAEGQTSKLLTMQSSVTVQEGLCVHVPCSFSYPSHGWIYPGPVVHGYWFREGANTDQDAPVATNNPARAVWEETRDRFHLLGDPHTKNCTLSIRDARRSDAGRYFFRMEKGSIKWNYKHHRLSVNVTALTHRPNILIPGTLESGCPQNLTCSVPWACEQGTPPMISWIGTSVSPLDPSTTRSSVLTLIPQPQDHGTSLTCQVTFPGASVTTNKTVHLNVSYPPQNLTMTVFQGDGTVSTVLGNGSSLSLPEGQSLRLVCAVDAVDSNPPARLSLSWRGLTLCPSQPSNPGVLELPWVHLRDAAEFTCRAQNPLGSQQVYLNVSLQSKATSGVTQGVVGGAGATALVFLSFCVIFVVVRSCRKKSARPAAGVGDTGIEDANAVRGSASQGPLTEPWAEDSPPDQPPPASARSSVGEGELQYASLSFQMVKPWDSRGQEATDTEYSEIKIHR

SMILES	Percent Effect [1] [%]	Percent Effect [2] [%]	Percent Effect [3] [%]	Percent Effect [4] [%]	Percent Effect [5] [%]	Percent Effect [6] [%]	Percent Effect [7] [%]	Percent Effect [8] [%]	Percent Effect [9] [%]	Percent Effect [10] [%]	Percent Effect [11] [%]
CNC(=O)[C@H]1C[C@@H]2CN(S(=O)(=O)c3ccccc3)C[C@@H]2N1C	-2.19	-5.2	3.6	3.49	-0.492	-13.8	1.83	6.5	2.15	-1.24	2.52
CC(=O)NC1CCCN(C(=O)c2ccc(Br)cc2O)C1 (stereo unspecified)	-4.72	8.11	-9.01	7.98	-2.92	1.6	5.95	3.4	6.4	16.1	-2.5
Cn1cc(C(=O)NC[C@@H]2OC[C@H]3CN(S(C)(=O)=O)CC[C@H]32)cn1	-0.605	-74	-4.74	17	7.74	-1.6	11	9.87	5.21	1.24	-6.34
Cc1n[nH]c(C2CN(CC(=O)NCc3ccco3)CCO2)n1 (stereo unspecified)	-7.98	0	3.1	-5.39	-5.36	-2.6	6.8	24.6	-1.64	-3.7	-2.33
Cc1nc2c(c(C)c1CC(=O)NCc1cccc(C#N)c1)c(=O)[nH]n2C	-4.87	7.79	6.32	0.967	-4.21	1.9	1.05	31.2	2.86	11.8	-1.91
Cc1ccc2c(c1)OCCCC2NCc1nnc2n1CCCCC2 (stereo unspecified)	-3.75	2.7	-4.22	17.1	5.57	2.23	0.772	-5.39	-15.1	6.17	-11.7
CN(Cc1ccco1)C(=O)CN1CCCCC1Cn1cccn1 (stereo unspecified)	1.65	0	6.46	-9.17	-1.27	-2.74	17.1	-30.8	4.76	9.41	-9.28
CC(C)c1ccc(C(O)Cn2c(=O)c(C#N)cn(C3CC3)c2=O)cc1 (stereo unspecified)	-0.117	-2.63	7.18	0.134	-6.39	4.21	0.334	1.74	-1.47	-2.44	-2.6
Cc1nc(C)c(CC(=O)Nc2ncc(C)s2)c(=O)[nH]1	-0.904	13.2	-1.41	14.1	1.5	-1.53	-2.51	-6.67	5.39	17.1	-5.26
COc1ccc(OCCNCCn2cccn2)cc1	1.21	1.27	-2.53	10.8	-1.95	7.1	6.69	6.41	-1.04	2.53	-1.82
CSCc1cccc(S(=O)(=O)NCCCn2ccnc2)c1	-5.68	-23.4	-1.48	6.2	1.67	-6.9	2.16	2.79	7.53	21	-1.53
CCN(Cc1ccc2c(c1)OCO2)C(=O)CCc1c(C)nc(C)[nH]c1=O	-1.41	5.26	1.51	7.45	-4.32	9.96	6.85	21.9	3.43	9.76	-1.69
Cc1nc(CCC(=O)NC2CCC2)cc(C2CCNCC2)n1	-4.77	26.7	-4.67	-2.25	6.1	-4.43	4.67	3.41	4.25	19.2	-7.72
Cc1ccnc(OCC(=O)N2CCC(C(N)=O)CC2)n1	-3.87	21.9	0.564	12.6	1.37	5	11.4	7.23	6.45	15	-7.43
Cn1nc(C#N)c2c1CN(C(=O)c1cccnc1)CCC2	-4.61	2.6	-0.491	-7	-2.66	-1.94	3.13	6.32	-2.12	-6.41	-0.821
Cc1noc(C)c1C(=O)NCc1ccnc(OCC(F)(F)F)c1	-3.23	26.3	-1.27	0.107	7.52	0	11.2	10.2	7.35	9.76	-11
